The results in this text go back to PubChem BioAssay.

Experiment [1] in a line: sensitizers of A549 cells to miR-34 induction, primary screen, imaging, A549 dox-inducible miR-34, nuclei and caspase counts (AID 1347080). Particulars: A549 miR-34 inducible, Hoechst nuclei count, 48 h.
The nature of experiment [2]: phospholipid biosynthesis inhibitors in animal cells, primary screen, cell-based, LOPAC library, screen 4 (AID 1347384; call rule not given here). Particulars: phospholipid biosynthesis inhibition screen, at 10 µM.
Experiment [3] is described as follows: survival rescue of mitochondrial mutant cells in low glucose, primary screen, MELAS cybrids, Rieske KO mouse fibroblasts, CellTiter-Glo (AID 1508586;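 active = mean z-score across replicates of 1.96 or higher in either the MELAS or the Rieske mutant cell line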;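 note: z relative to plate mean and SD of compound and empty wells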).
Experiment [4] is described as follows: viability rescue of complex I mutant cybrids, primary screen, cell-based, galactose medium, ATP luminescence (AID 1645843;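 active = z-score of at least 1.8 in each of two replicates, scored against plate mean and spread of sample wells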;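 note: positive z means more ATP and so rescue of galactose-driven cybrid death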). Particulars: complex I mutant cybrid cells, 72 h, stronger effect = higher value.
In experiment [5] the target is NAD(+) hydrolase SARM1 (Homo sapiens) (UniProt Q6SZW1). The experiment is described as follows: SARM1 TIR NADase inhibitors, cell lysate, NAD-Glo luminescence (AID 1508614;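 active = compound whose remaining NAD level is above about 45 nM, limit read from the data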;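 note: higher remaining NAD means stronger inhibition of SARM1 NADase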). The settings on record: SAM-TIR HEK293T lysate NADase, at 1 µM, stronger effect = higher value.
Sequence of NAD(+) hydrolase SARM1 (Homo sapiens) (Q6SZW1 whole entry, looked up, the tested form may be a part): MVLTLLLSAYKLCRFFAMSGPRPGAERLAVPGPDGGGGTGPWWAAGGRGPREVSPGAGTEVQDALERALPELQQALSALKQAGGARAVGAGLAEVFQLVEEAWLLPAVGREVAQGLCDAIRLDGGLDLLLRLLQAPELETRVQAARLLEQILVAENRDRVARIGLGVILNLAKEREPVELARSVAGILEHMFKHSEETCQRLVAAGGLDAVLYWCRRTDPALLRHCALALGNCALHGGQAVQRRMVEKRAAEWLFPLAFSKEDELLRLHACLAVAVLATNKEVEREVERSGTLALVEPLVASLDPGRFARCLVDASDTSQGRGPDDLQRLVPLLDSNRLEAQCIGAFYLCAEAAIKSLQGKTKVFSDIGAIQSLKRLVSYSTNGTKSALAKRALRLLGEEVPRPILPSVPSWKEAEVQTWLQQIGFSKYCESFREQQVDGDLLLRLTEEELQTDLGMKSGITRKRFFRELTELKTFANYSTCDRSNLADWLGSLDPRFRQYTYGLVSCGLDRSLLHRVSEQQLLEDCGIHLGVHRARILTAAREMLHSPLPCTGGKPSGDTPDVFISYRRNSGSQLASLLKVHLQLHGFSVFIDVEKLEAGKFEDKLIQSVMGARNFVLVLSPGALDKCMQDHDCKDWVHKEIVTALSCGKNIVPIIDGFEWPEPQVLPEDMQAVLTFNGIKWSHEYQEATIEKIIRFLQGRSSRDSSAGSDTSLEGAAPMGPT
For experiment [6], the target named is Mitogen-activated protein kinase 7 (Homo sapiens) (UniProt Q13164). The experiment is described as follows: ERK5 transactivation activators in reporter cells, primary screen, cell-based, HTS (AID 1508626;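 active = luciferase signal above three times the same-plate solvent-only control wells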;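 note: luciferase driven by Gal4-ERK5 fusion binding five Gal4 sites before minimal TATA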). The settings on record: HeLa Gal4-ERK5 transactivation, 18 h, at 5 µM, stronger effect = higher value.
Sequence of Mitogen-activated protein kinase 7 (Homo sapiens) (Q13164 whole entry, looked up, the tested form may be a part): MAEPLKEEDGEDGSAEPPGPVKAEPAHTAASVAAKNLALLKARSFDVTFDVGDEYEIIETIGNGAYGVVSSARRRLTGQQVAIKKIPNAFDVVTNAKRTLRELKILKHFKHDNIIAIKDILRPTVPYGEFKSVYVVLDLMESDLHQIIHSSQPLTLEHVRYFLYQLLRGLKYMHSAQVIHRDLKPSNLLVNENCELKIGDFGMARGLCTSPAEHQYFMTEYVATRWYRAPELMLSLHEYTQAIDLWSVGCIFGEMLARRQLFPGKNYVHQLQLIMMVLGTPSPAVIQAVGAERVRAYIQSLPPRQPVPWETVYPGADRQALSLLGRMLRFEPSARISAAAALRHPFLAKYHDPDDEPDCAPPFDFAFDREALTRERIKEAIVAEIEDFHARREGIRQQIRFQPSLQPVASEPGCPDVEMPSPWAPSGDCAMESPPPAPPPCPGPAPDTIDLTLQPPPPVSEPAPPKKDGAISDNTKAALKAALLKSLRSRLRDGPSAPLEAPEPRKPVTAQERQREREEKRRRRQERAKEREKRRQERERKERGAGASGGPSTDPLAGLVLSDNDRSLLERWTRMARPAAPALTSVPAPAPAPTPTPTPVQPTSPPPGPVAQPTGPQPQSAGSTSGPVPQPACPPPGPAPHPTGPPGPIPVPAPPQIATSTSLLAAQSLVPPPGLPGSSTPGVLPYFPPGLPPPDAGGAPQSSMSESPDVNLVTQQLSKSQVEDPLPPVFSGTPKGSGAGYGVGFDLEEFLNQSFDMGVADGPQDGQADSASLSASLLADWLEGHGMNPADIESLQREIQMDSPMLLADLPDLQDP
The mark [7] stands for this setting: stronger effect = lower value, cell number ratio, induced over uninduced.
Setting [8] is: measured here: relative caspase fold change +Dox/-Dox.
[9] abbreviates: measured here: total cells with miR-34 induction, stronger effect = lower value.
Setting [10] is: measured here: total cells without miR-34 induction.
Setting [11] is: MELAS cybrid survival, CellTiter-Glo 48 h, stronger effect = higher value.
Where [12] appears, read: Rieske KO mouse fibroblast survival, CellTiter-Glo 72 h.

SMILES strings stand for the structures. Values joined by “and” are separate entries in the source; they are usually repeats but may differ in a detail not shown here. Equal values may be shown once. More than one record can exist for a structure, and the calls need not agree. Active and inactive are the calls of the source.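 Rule for the calls, unless noted: active = compounds whose cell count with miR-34 switched on is under 0.7 times the count with it off; inactive = the rest.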

Regarding `Cc1c(O)cccc1C(=O)N[C@@H](CSc1ccccc1)[C@H](O)CN1C[C@H]2CCCC[C@H]2C[C@H]1C(=O)NC(C)(C)C`, the fold change was 0.973 (inactive) and 1.07 (inactive) in experiment [1] (setting [7]); 1.56 and 1.1 in experiment [1] (setting [8]). Also, the cell count was 1740 and 4590 in experiment [1] (setting [9]); 1780 and 4280 in experiment [1] (setting [10]). Also, the call in experiment [2] was inactive. For the same molecule, the z-score is -0.847 (inactive) and 0.17 in experiment [3] (setting [11]); 0.453 and 2.01 in experiment [3] (setting [12]); -1.03 (inactive) and -1.48 (inactive) in experiment [4].
Regarding `C[C@H](NC(CCc1ccccc1)C(=O)O)C(=O)N1CCC[C@H]1C(=O)O` (stereo partly specified), the fold change was 0.987 (inactive) and 0.909 (inactive) in experiment [1] (setting [7]); 0.994 and 1.8 in experiment [1] (setting [8]). In addition, the cell count is 9660 and 10200 in experiment [1] (setting [9]); 9790 and 11200 in experiment [1] (setting [10]). Besides, the molecule was called inactive in experiment [2]. In addition, the z-score is -0.542 (inactive) in experiment [3] (setting [11]); -1.35 in experiment [3] (setting [12]); 0.7 (inactive) and 0.605 (inactive) in experiment [4]. Further, in experiment [5], the remaining NAD was 10 nM (inactive).
With `C[C@H]1c2cccc(O)c2C(O)=C2C(=O)[C@]3(O)C(O)=C(C(N)=O)C(=O)[C@@H](N(C)C)[C@@H]3[C@@H](O)[C@@H]21`, the fold change in experiment [1] (setting [7]) was 0.948 (inactive) and 0.723 (inactive) and 0.815 (inactive); in experiment [1] (setting [8]) it was 0.896 and 4.48 and 1.65. In addition, the cell count is 1440 and 3910 and 7870 in experiment [1] (setting [9]); 1520 and 5410 and 9650 in experiment [1] (setting [10]). For the same molecule, the molecule was called inactive in experiment [2]. Moreover, the z-score in experiment [3] (setting [11]) was 0.0416 (inactive) and -0.292 (inactive); in experiment [3] (setting [12]), -2.32 and -1.86; in experiment [4], 2.63 (active) and 2.23 (active). In experiment [5], the remaining NAD was 10 nM (inactive). In experiment [6], the luciferase signal is 64 AU (inactive).
On to `CCCCN(CCCC)CCCOC(=O)c1ccc(N)cc1`, for which the fold change was 0.866 (inactive) and 0.888 (inactive) in experiment [1] (setting [7]); 2.02 and 4.13 in experiment [1] (setting [8]). Besides, the cell count is 8920 and 11400 in experiment [1] (setting [9]); 10300 and 12800 in experiment [1] (setting [10]). In addition, the z-score was 0.278 (inactive) in experiment [3] (setting [11]) and -0.637 in experiment [3] (setting [12]). Also, in experiment [5], the remaining NAD was 10 nM (inactive). Also, the luciferase signal in experiment [6] is 120 AU (inactive).
On to `CCCCCN(CCCCC)C(=O)C(CCC(=O)O)NC(=O)c1ccc(Cl)c(Cl)c1` (stereo unspecified), for which the fold change in experiment [1] (setting [7]) is 1 (inactive) and 0.871 (inactive) and 0.904 (inactive); in experiment [1] (setting [8]), 0.913 and 1.58 and 1.45. For the same molecule, the cell count in experiment [1] (setting [9]) was 9880 and 9710 and 9580; in experiment [1] (setting [10]) it was 9840 and 11100 and 10600. The molecule was called inactive in experiment [2]. For the same molecule, the z-score in experiment [3] (setting [11]) was 0.699 (inactive) and -0.377 (inactive); in experiment [3] (setting [12]) it was -0.146 and -1.36; in experiment [4] it was 2.69 (active) and 0.255 (inactive). For the same molecule, the remaining NAD in experiment [5] is 10 nM (inactive).
With `OCC(O)CN1CCN(c2ccccc2)CC1` (stereo unspecified), the fold change in experiment [1] (setting [7]) was 0.91 (inactive) and 0.902 (inactive) and 0.934 (inactive); in experiment [1] (setting [8]) it was 1.09 and 0.695 and 0.504. Moreover, the cell count was 7870 and 8950 and 8400 in experiment [1] (setting [9]); 8650 and 9930 and 8990 in experiment [1] (setting [10]). For the same molecule, the z-score in experiment [3] (setting [11]) was -0.14 (inactive) and -0.167 (inactive) and 0.182 (inactive); in experiment [3] (setting [12]), -0.169 and -0.218 and 0.0795. Also, the remaining NAD in experiment [5] is 10 nM (inactive). Also, the luciferase signal in experiment [6] is 48 AU (inactive).
For the molecule `Cc1ccnc(NS(=O)(=O)c2ccc(N)cc2)n1`, the fold change in experiment [1] (setting [7]) was 0.871 (inactive) and 0.913 (inactive); in experiment [1] (setting [8]) it was 1.08 and 0.734 and 2.66. The cell count is 8890 and 7940 and 11400 in experiment [1] (setting [9]); 10200 and 8690 and 12500 in experiment [1] (setting [10]). Moreover, the z-score is -0.105 (inactive) and 0.577 (inactive) in experiment [3] (setting [11]); -0.152 and -0.312 in experiment [3] (setting [12]). Besides, in experiment [5], the remaining NAD was 10 nM (inactive). Also, in experiment [6], the luciferase signal is 68 AU (inactive).
For `Nc1ncnc2nc[nH]c12`, the fold change was 0.911 (inactive) and 0.881 (inactive) in experiment [1] (setting [7]); 0.822 and 4.73 in experiment [1] (setting [8]). Besides, the cell count in experiment [1] (setting [9]) was 8220 and 12600; in experiment [1] (setting [10]), 9020 and 14300. Moreover, the z-score in experiment [3] (setting [11]) is -0.543 (inactive); in experiment [3] (setting [12]), -0.641. The remaining NAD in experiment [5] is 10 nM (inactive). Besides, in experiment [6], the luciferase signal is 72 AU (inactive).
With `O=c1cc[nH]c(=S)[nH]1`, the fold change is 0.917 (inactive) in experiment [1] (setting [7]) and 0.54 in experiment [1] (setting [8]). Besides, the cell count in experiment [1] (setting [9]) turned out to be 7500; in experiment [1] (setting [10]) it was 8180. In addition, the z-score in experiment [3] (setting [11]) was -0.297 (inactive); in experiment [3] (setting [12]), -0.0433. In experiment [5], the remaining NAD was 10 nM (inactive). Also, the luciferase signal in experiment [6] is 100 AU (inactive).
